Experiment [1] concerns Plasmodium falciparum Sir2 (PF13_0152, Sir2A). As to the kind of experiment: Plasmodium falciparum Sir2A binding compounds – biochemical, small-molecule microarray, 635 nm fluorescence, primary screen (AID 1098).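 Note: score merges spot fluorescence intensity with its signal-to-noise ratio.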 The settings on record: fluorescence 635 nm, higher = more signal.
Experiment [2] can be described thus: probe aDKK1 binding to arrayed compounds – biochemical, biotinylated probe, 635/667 nm fluorescence, primary screen (AID 1099).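 Note: score merges 667nm spot fluorescence with signal to noise across triplicate slides.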 The settings on record: small-molecule microarray, higher = more signal.
A short description of experiment [3]: probe aCHRDL2 binding to arrayed compounds – biochemical, biotinylated probe, 635/667 nm fluorescence, primary screen (AID 1100). Particulars: small-molecule microarray, higher = more signal.
Experiment [4] in a line: change in splice reporter luminescence, either direction, cell-based, HEK293, spliceosome inhibition project, primary screen (AID 1101).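 Note: HEK293 cells carrying a splicing-competent luciferase reporter gene; test concentration not given here.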 Particulars: HEK293 splicing luciferase reporter, 24 h, higher = more signal, called active from +8 up or from −8 down. (In general: Reporter assays use an easily measured gene product as a stand-in for the process of interest.)
Experiment [5] concerns the target Fibroblast growth factor 10 (Homo sapiens) (UniProt O15520). As to the kind of experiment: compounds binding fibroblast growth factor 10 – biochemical, small-molecule microarray, 635 nm fluorescence, primary screen (AID 1102). The settings on record: FGF10 binding, fluorescence 635 nm, higher = more signal.
For experiment [6], the system named is glycogen synthase kinase-3 (GSK3A per assay name; protocol says GSK3B). As to the kind of experiment: compounds binding glycogen synthase kinase-3 – biochemical, small-molecule microarray, 635 nm fluorescence, GSK3A, primary screen (AID 1103). Note: the record names both GSK3A and GSK3B. Particulars: fluorescence 635 nm, higher = more signal.
Experiment [7] addresses Epidermal growth factor receptor (Homo sapiens) (UniProt P00533). Briefly: compounds binding epidermal growth factor receptor – biochemical, small-molecule microarray, 635 nm fluorescence, primary screen (AID 1104).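 Note: score merges 667 nm emission intensity with spot signal to noise over triplicate slides.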 Particulars: EGFR binding, higher = more signal.
For experiment [8], the target named is Follistatin-related protein 3 (Homo sapiens) (UniProt O95633). As to the kind of experiment: compounds binding follistatin-related protein 3 – biochemical, small-molecule microarray, 635 nm fluorescence, primary screen (AID 1105).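 Note: score merges emission near 667 nm and signal to noise per printed spot across three slides.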 Particulars: FSTL3 binding, higher = more signal.
Sequence of Follistatin-related protein 3 (Homo sapiens) (O95633 whole entry, looked up): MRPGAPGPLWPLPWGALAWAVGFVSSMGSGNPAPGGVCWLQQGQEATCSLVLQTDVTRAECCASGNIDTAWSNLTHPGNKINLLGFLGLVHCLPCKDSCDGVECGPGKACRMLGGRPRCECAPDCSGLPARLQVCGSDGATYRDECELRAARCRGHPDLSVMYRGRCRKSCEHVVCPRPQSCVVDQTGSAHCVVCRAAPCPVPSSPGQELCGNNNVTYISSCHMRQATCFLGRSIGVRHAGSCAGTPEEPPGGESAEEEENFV
The target of experiment [9] is Dickkopf-related protein 1 (Homo sapiens) (UniProt O94907). As to the kind of experiment: small molecules binding DKK1 protein – biochemical, small-molecule microarray, 635 nm fluorescence scan, primary screen (AID 1106).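 Note: score merges emission near 667 nm with signal to noise over three replicate slides.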 Particulars: higher = more signal.
Sequence of Dickkopf-related protein 1 (Homo sapiens) (O94907 whole entry, looked up): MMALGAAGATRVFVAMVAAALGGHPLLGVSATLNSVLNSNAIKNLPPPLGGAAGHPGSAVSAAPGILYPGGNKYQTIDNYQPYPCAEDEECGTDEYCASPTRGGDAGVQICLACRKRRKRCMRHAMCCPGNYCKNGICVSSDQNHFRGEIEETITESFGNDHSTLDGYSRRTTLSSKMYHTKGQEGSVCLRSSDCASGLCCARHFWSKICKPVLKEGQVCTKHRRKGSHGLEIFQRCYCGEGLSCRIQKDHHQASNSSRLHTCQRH
The subject of experiment [10] is Inhibin beta A chain (activin A). As to the kind of experiment: small molecules binding activin A – biochemical, small-molecule microarray, 635 nm fluorescence scan, primary screen (AID 1107).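 Note: mouse activin A protein probed at 4.33 µg/mL on printed slides; score merges bound-protein fluorescence near 667 nm with spot signal-to-noise.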 Particulars: INHBA, higher = more signal.
For experiment [11], the system named is Human papillomavirus type 1a protein E7 (residues 44-93). Briefly: small molecules binding HPV E7 44-93 – biochemical, small-molecule microarray, residues 44-93, 635 nm fluorescence, primary screen (AID 1108).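 Note: E7 fragment applied at 1 µg/mL in TBST for 1 h at 4 C; score combines spot fluorescence with its signal to noise ratio.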 Particulars: fluorescence 635 nm, higher = more signal.
Experiment [12] in a line: hepatitis C replication reporter changes, two-sided – Huh7 cells, luciferase reporter, HCV replication inhibitor project, primary screen (AID 1109).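 Note: huh7 hepatoma cells harbouring a luciferase neomycin HCV replicon reporter; luciferase luminescence as measure of HCV replicon replication; test concentration not given here.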 The settings on record: Huh7 HCV replicon luciferase reporter, 48 h; higher = more signal.
Experiment [13] addresses Left-right determination factor 2 (Homo sapiens) (UniProt O00292). As to the kind of experiment: small molecules binding LEFTY2 protein – biochemical, small-molecule microarray, 635 nm fluorescence scan, primary screen (AID 1110). The settings on record: higher = more signal.
Experiment [14] addresses Calmodulin-1 (Homo sapiens) (UniProt P0DP23). Briefly: small molecules binding calmodulin-1 with EGTA – biochemical, small-molecule microarray, Cy5-labelled CALM1, profiling panel (AID 1111).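 Note: labelled calmodulin applied in Tris saline Tween buffer holding calcium plus EGTA and DTT.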 Particulars: Cy5-CALM1 binding fluorescence, higher = more signal.
Experiment [15] has the same target. As to the kind of experiment: small molecules binding Ca-loaded calmodulin-1 – biochemical, small-molecule microarray, Cy5-labelled CALM1, plus calcium, artefact control for SMM control-protein annotation, profiling panel (AID 1112).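 Note: score merges spot fluorescence with signal to noise from triplicate slides.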 Particulars: Cy5-CALM1 binding fluorescence, higher = more signal.
The nature of experiment [16]: probe aWnt5a binding to arrayed compounds – biochemical, biotinylated probe, 635/667 nm fluorescence, primary screen (AID 1113).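 Note: score merges 667 nm fluorescence intensity with signal-to-noise per printed feature.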 Particulars: small-molecule microarray, higher = more signal.
Experiment [17] in a line: probe aShh binding to arrayed compounds – biochemical, biotinylated probe, 635/667 nm fluorescence, primary screen (AID 1114).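 Note: probe is biotin-labelled aShh protein from a stem cell growth factor screen; measures binding of labelled protein to compounds printed on the slide; score merges feature fluorescence at 667 nm with signal-to-noise.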 Particulars: small-molecule microarray, higher = more signal.
Experiment [18] can be described thus: probe aNog binding to arrayed compounds – biochemical, biotinylated probe, 635/667 nm fluorescence, primary screen (AID 1115).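 Note: probe is biotinylated aNog protein used at 0.15 µg/mL for 1 h at 4 C; z-score combines 667 nm fluorescence of each spot with its signal to noise.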 Particulars: small-molecule microarray, higher = more signal.
Experiment [19] has as its target Torsin-1A-interacting protein 1 (Homo sapiens) (UniProt Q5JTV8). Briefly: compound microarray binding of lysate hLAP1 – cell lysate, small-molecule microarray, COS7 lysate, 635/667 nm fluorescence, primary screen (AID 1116). The settings on record: 635 nm fluorescence, higher = more signal.
Experiment [20] has as its target Alpha-bungarotoxin (Bungarus multicinctus) (UniProt P60615). Briefly: compounds binding labelled alpha-BTX control protein – biochemical, small-molecule microarray, Alexa647 label, 635/667 nm fluorescence, artefact control for SMM control protein annotation, profiling panel (AID 1117). The settings on record: alpha-BTX-A647 binding fluorescence, higher = more signal.

Structures are written as SMILES. “And” between values parts separate entries of the source, which are not always exact repeats. Identical values can stand only once. The source made the active and inactive calls.

Sequence of Torsin-1A-interacting protein 1 (Homo sapiens) (Q5JTV8 whole entry, looked up): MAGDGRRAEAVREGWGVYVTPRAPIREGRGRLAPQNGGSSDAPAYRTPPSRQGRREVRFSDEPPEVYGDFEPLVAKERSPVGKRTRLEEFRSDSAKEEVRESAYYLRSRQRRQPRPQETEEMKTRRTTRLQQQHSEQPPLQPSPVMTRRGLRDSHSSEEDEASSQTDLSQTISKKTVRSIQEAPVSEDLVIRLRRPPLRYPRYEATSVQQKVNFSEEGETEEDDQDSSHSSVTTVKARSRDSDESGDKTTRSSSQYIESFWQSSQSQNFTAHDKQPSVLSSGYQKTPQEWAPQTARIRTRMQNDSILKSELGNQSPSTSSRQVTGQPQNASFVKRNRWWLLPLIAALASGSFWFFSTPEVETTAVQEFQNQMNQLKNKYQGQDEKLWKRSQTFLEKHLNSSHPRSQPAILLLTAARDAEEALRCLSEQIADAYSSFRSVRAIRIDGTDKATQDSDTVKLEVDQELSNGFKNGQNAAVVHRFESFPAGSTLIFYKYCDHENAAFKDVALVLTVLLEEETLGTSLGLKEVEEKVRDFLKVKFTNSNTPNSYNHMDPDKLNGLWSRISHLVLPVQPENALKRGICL
Sequence of Fibroblast growth factor 10 (Homo sapiens) (O15520 whole entry, looked up): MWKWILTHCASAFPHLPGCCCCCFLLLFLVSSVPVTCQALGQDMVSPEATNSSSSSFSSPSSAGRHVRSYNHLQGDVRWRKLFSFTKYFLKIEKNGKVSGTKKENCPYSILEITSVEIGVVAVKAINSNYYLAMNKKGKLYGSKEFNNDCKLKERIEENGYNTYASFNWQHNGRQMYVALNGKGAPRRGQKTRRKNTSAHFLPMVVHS
Sequence of Alpha-bungarotoxin (Bungarus multicinctus) (P60615 whole entry, looked up): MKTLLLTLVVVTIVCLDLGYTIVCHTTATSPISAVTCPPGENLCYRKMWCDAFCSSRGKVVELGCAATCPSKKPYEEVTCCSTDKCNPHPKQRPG
Sequence of Epidermal growth factor receptor (Homo sapiens) (P00533 whole entry, looked up): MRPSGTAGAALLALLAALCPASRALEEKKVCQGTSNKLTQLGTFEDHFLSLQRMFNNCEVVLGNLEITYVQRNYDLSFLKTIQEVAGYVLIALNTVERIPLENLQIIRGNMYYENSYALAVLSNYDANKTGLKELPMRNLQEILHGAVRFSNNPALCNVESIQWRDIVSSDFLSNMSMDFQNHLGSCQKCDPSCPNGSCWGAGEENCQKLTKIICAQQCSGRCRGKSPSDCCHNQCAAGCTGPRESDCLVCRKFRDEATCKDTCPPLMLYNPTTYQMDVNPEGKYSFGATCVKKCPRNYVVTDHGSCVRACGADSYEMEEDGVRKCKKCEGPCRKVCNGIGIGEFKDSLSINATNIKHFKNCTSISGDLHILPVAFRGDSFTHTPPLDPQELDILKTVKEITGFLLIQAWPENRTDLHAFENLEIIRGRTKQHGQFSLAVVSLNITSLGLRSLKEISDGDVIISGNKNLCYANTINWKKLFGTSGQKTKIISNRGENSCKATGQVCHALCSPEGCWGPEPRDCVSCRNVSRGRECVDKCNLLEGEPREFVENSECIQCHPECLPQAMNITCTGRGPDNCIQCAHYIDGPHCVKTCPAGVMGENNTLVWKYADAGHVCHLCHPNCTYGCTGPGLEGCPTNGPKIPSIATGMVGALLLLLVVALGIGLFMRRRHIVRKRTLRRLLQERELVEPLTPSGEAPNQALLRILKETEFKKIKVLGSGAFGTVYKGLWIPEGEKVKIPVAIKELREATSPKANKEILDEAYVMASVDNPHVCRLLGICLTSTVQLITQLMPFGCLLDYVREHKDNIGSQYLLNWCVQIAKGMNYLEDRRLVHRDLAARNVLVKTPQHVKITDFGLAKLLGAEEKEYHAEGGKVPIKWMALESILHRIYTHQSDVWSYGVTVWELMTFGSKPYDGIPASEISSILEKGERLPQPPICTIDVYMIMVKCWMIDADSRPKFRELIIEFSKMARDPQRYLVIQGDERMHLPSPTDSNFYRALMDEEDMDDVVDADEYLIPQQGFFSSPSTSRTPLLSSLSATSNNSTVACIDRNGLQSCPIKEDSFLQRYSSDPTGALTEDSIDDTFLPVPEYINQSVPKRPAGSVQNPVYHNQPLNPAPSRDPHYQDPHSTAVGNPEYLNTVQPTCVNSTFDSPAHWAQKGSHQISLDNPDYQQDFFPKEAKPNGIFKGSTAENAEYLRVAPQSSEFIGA
Sequence of Left-right determination factor 2 (Homo sapiens) (O00292 whole entry, looked up): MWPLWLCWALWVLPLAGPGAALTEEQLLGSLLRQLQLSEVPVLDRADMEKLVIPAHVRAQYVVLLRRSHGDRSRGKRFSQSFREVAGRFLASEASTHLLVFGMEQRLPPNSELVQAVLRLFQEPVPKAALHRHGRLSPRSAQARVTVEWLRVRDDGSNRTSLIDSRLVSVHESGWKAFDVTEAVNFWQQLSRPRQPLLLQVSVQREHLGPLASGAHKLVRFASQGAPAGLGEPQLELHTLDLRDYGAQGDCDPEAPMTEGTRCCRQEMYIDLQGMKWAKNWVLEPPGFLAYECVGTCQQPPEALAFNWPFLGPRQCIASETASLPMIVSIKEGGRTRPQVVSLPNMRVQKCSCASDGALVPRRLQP

For `C=CCN1C(=O)[C@]2(O[C@H](CCn3cc(CCO)nn3)[C@@H]([Si](C)(C)c3ccc(OC)cc3)[C@@H]2C)c2cc(N3C(=O)c4cccc5cccc3c45)ccc21`, the composite z-score in experiment [1] was 0.306 and 1.07; in experiment [2] it was -0.206 and -0.233; in [3], -0.106 and -0.142; in experiment [5] it was 0.726 and 1.05; in experiment [6], 0.26 and 0.521; in [7] it was -0.0684 and -0.247. The composite z-score is 0.228 and 0.181 in experiment [8]; -0.0095 and -0.0589 in experiment [9]; 0.538 and 0.516 in experiment [10]; 1.33 and 0.725 in experiment [11]; 0.238 and -0.0491 in [13]; 0.345 and 0.772 in [14]. In addition, the composite z-score in [15] is -0.0218 and 0.227; in experiment [16], -0.0203 and 0.0079; in experiment [17], 0.0048 and 0.14; in experiment [18], -0.136 and -0.0115; in [19] it was 1.11 and 0.749; in experiment [20], 0.334 and 0.366. In addition, the z-score in [4] was -4 (inactive) and -3.52 (inactive); in [12], -5.11 and -5.13.
For the compound `CC(CO)N1C(=O)[C@@H]2C3C(=O)OCCC=C[C@H]3OC23C=CCN(CCN2CCOCC2)C(=O)[C@@H]13` (stereo not given in full), the composite z-score in experiment [1] was 0.53 and 0.55; in [2], -0.278 and 0.0598; in [3], -0.389 and 0.466; in [5], -0.131 and -0.0694; in [6], -0.496 and 0.65; in [7] it was -0.51 and -0.235. The composite z-score in [8] is -0.0214 and -0.166; in experiment [9], 0.0325 and -0.442; in [10], 0.621 and 1.59; in experiment [11] it was -1.05 and 0.497; in experiment [13], -0.346 and 0.398; in experiment [14] it was -0.0612 and -0.561. The composite z-score in experiment [15] was -0.75 and -1.03; in experiment [16] it was -0.0981 and -0.13; in experiment [17] it was 0.0278 and 0.214; in experiment [18], 0.199 and -0.0161; in [19] it was -0.71 and 1.48; in [20], -0.106 and -0.0808. Also, the z-score in [4] was 0.388 (inactive) and -0.153 (inactive); in [12], -0.38 and -0.851.
Regarding `Cc1ccc(S(=O)(=O)N[C@H]2COC(=O)[C@@H](Cc3ccccc3)NC(=O)[C@@H](C)COC(=O)CC=C[C@@H]2C)cc1`, the composite z-score in experiment [1] was -0.218 and 0.304; in experiment [2] it was -0.483 and -0.332; in experiment [3], -0.803 and -0.645; in experiment [5], 0.117 and 0.435; in experiment [6] it was -0.0808 and -0.0049; in experiment [7], 0.513 and 0.282. Further, the composite z-score in experiment [8] was 0.87 and 0.533; in [9], 0.871 and 0.895; in experiment [10], 0.657 and 0.0736; in [11], -1.28 and 0.123; in experiment [13], 0.839 and 0.546; in experiment [14], -0.233 and -0.354. The composite z-score was -0.372 and -0.879 in [15]; -0.1 and -0.0912 in experiment [16]; 0.0494 and -0.138 in experiment [17]; -0.122 and -0.038 in [18]; 0.15 and -0.0849 in experiment [19]; 0.423 and -0.1 in [20]. In addition, the z-score in experiment [4] was 0.565 (inactive) and -0.0193 (inactive); in experiment [12] it was 1.41 and -1.89.
With `CCOC(=O)CCN1C(=O)[C@H]2[C@H]3[C@H](O)[C@H](O)CC(=NNC(=O)OCC)[C@@H]3CC[C@H]2C1=O`, the composite z-score in experiment [1] was 0.238; in [2], -0.0567; in experiment [3], -0.0213; in [5], 0.283; in experiment [6], 0.0666; in [7], 0.209. For the same compound, the composite z-score was 0.0654 in experiment [8]; -0.0149 in [9]; -0.772 in experiment [10]; 0.582 in experiment [11]; 0.354 in [13]; 0.0089 in [14]. Besides, the composite z-score in experiment [15] is -1.05; in [16], 0.0511; in experiment [17], -0.273; in experiment [18], 0.0234; in experiment [19] it was -0.0895; in [20], 0.353. The z-score was 0.519 (inactive) in [4] and 0.374 in experiment [12].
Turning to `CCOC(=O)c1ccc(NC(=O)O[C@H]2[C@H](OC(=O)Nc3ccccc3)[C@H](OC(=O)Nc3ccccc3)[C@@H](OC)O[C@@H]2CO)cc1`, the composite z-score in experiment [1] was 1.45 and 1.74; in experiment [2], 0.968 and 0.673; in experiment [3], 0.873 and 0.902; in experiment [5], 1.27 and 0.968; in experiment [6] it was 1.31 and 1.33; in experiment [7], 0.591 and 0.218. Moreover, the composite z-score in [8] was 1.39 and 1.38; in experiment [9], 0.531 and 0.259; in experiment [10] it was 0.888 and 0.327; in experiment [11] it was 1.2 and 1.34; in experiment [13] it was 0.899 and 0.291; in [14], 2 and 2.1. Also, the composite z-score in experiment [15] is 0.0672 and 0.407; in experiment [16] it was 0.0438 and -0.0417; in [17] it was 0.113 and 0.337; in experiment [18], 0.576 and 0.978; in experiment [19] it was 1.74 and 1.88; in [20], 1.86 and 2.87. In addition, the z-score in experiment [4] was -0.285 (inactive) and -0.997 (inactive); in experiment [12], -3.29 and -3.49.

Source of the values: PubChem BioAssay.
